The assay relates to Plasmodium falciparum NF54/iGP1_RE9H ulg8 stage V gametocytes. The assay can be described thus: gametocyte viability (luciferase signal relative to DMSO control) (% of DMSO control); higher = less gametocytocidal activity, active = 50 or less. The note with it: exposure time: 72 h. In outline:
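NF54/iGP1_RE9Hulg8 stage V gametocytes (day 12; ~2.5% gametocytemia, 3% hematocrit) were incubated with compounds at 10 µM or 1 µM final, in one well each, for 72 h at 37 °C in medium with 0.5% Albumax II. Luminescence after D-luciferin addition was read on an IVIS Lumina II. Viability refers to the mean of plate DMSO vehicle wells.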

This note sets out measurements from the supplement of paper PMC12297408.

Values joined by “and” are separate entries in the source; they are usually repeats but may differ in a detail not shown here. Equal entries are not always repeated. Values without a mark were called inactive.

On to `C=CC(=O)Nc1cc2c(Nc3ccc(F)c(Cl)c3)ncnc2cc1OCCCN1CCOCC1` [CI-1033 (Canertinib)], for which the gametocyte viability is 97.8 (concentration: 1 µM) and 100 (concentration: 10 µM).
The corresponding values for `CC(C)(C)c1cnc(CSc2cnc(NC(=O)C3CCNCC3)s2)o1` are 104 and 101.
With `c1cncc(CN2CCC(n3ncc4c(N5CCOCC5)nc(-c5ccc6[nH]ccc6c5)nc43)CC2)c1`, the gametocyte viability is, setting by setting: (concentration: 1 µM) 95.7; (concentration: 10 µM) 103.
The corresponding values for `COc1cc2ncnc(Nc3cccc(Br)c3)c2cc1OC` are 95.6 and 114.
For `CC[C@@H]1C(=O)N(C)c2cnc(Nc3ccc(C(=O)N[C@H]4CC[C@H](N5CCN(CC6CC6)CC5)CC4)cc3OC)nc2N1C(C)C` [BI6727 (Volasertib)], the gametocyte viability runs as follows: (concentration: 1 µM) 84.9; (concentration: 10 µM) 61.9.
As for `C[C@@H]1CCN(C(=O)CC#N)C[C@@H]1N(C)c1ncnc2[nH]ccc12`, the gametocyte viability runs as follows: (concentration: 1 µM) 107; (concentration: 10 µM) 110.
The corresponding values for `COc1cc(Nc2c(C#N)cnc3cc(OCCCN4CCN(C)CC4)c(OC)cc23)c(Cl)cc1Cl` [Bosutinib (SKI-606)] are 86.4 and 98.1.
On to `O=C1Nc2ccc(I)cc2/C1=C/c1cc(Br)c(O)c(Br)c1`, for which the gametocyte viability runs as follows: (concentration: 1 µM) 92.1; (concentration: 10 µM) 90.5.
The corresponding values for `O=C(NOCC(O)CO)c1cc(Br)c(F)c(F)c1Nc1ccc(I)cc1F` (configuration not stated) are 99.1 and 97.3.
The matching figures for `O=C(Nc1c[nH]nc1-c1nc2ccc(CN3CCOCC3)cc2[nH]1)NC1CC1`: 131 and 113.
Regarding `C=CC(=O)N1CCC[C@@H](n2nc(-c3ccc(Oc4ccccc4)cc3)c3c(N)ncnc32)C1`, the gametocyte viability (concentration: 1 µM) was 106 and the gametocyte viability (concentration: 10 µM) is 104.
The corresponding values for `COc1ccc(-c2ccc3c(N4CCOC[C@@H]4C)nc(N4CCOC[C@@H]4C)nc3n2)cc1CO` are 96.5 and 78.9.
As to `Cc1cc(Nc2cc(CN3CCOCC3)c3nc(C)c(Cc4ccc(Cl)cc4F)n3n2)n[nH]1`, the gametocyte viability (concentration: 1 µM) is 95.6 and the gametocyte viability (concentration: 10 µM) was 97.8.
The corresponding values for `N#C/C(=C\c1ccc(O)c(O)c1)C(=O)NCc1ccccc1` are 98.4 and 95.8.
The matching figures for `COc1ccc(-c2ccc3c(N4CCOCC4)nc(N4C[C@@H](C)O[C@@H](C)C4)nc3n2)cc1CO`: 97.1 and 108.
The matching figures for `Cn1c(=O)n(-c2ccc(C(C)(C)C#N)cc2)c2c3cc(-c4cnc5ccccc5c4)ccc3ncc21`: 96.8 and 104.
For the compound `COc1cccc(-c2cc(=O)c3ccccc3o2)c1N`, the gametocyte viability was 97.3 and 93.2 (concentration: 1 µM); 64.5 and 69.7 (concentration: 10 µM).
Take `Cc1cc(Nc2nc(N[C@@H](C)c3ncc(F)cn3)ncc2Cl)[nH]n1`: the gametocyte viability is 97.5 (concentration: 1 µM) and 95.5 (concentration: 10 µM).
The corresponding values for `Cc1cnc(Nc2ccc(N3CCN(C)CC3)cc2)nc1Nc1cccc(S(=O)(=O)NC(C)(C)C)c1` are 91.9 and 66.6.
The matching figures for `CO[C@H]1C[C@@H]2CC[C@@H](C)[C@@](O)(O2)C(=O)C(=O)N2CCCC[C@H]2C(=O)O[C@H]([C@H](C)C[C@@H]2CC[C@@H](O)[C@H](OC)C2)CC(=O)[C@H](C)/C=C(\C)[C@@H](O)[C@@H](OC)C(=O)[C@H](C)C[C@H](C)/C=C/C=C/C=C/1C` [Rapamycin]: 97.3 and 97.3.
Turning to `C[S+]([O-])c1ccc(-c2nc(-c3ccc(F)cc3)c(-c3ccncc3)[nH]2)cc1` (configuration not stated), the gametocyte viability was 97.2 and 103 (concentration: 1 µM); 109 and 105 (concentration: 10 µM).
